About 8,600 (12%) of roughly 69,000 compounds showed an effect of 50% or more. Many of the other results were omitted from the sample, so strong results are more common in it than they were.
test system: Plasmodium berghei; assay: Screen against P. berghei liver stage (PbLuc), transformed with Luciferase, at 10uM; assay type: functional, HepG2; settings: tested at 10 uM

SMILES	INHIBITION
CN(C)c1ncc(CNC(=O)Nc2ccccc2F)n1C	48.9%
Cn1cc(NC(=O)CNC(=O)N2CCN(c3ccccc3)CC2)cn1	21.5%
CCN1C(=O)C(c2ccccc2)CC12CCN(Cc1cccnc1)CC2 (centres undefined)	-4.82%
O=C(NC1CC1)[C@@H]1CCO[C@@H]2CCN(Cc3ccco3)C[C@H]21	18.3%
Cc1ccc(S(=O)(=O)N2C[C@H]3C[C@H](NC(=O)c4cc[nH]n4)[C@H]3C2)cc1	64.1%
N#Cc1ccc(C(=O)N2CC[C@H]3[C@@H]2CCC(=O)N3c2ccccc2)cc1	43.8%
COc1ccc(CC(=O)N2CCCC2c2nc(C)c(C)c(O)n2)cc1 (centres undefined)	46%
COCCC(=O)N1CCC2(CCCN2Cc2cccc(Cl)c2)C1 (centres undefined)	47.9%
Nc1nc2c(c(NCC(c3cccnc3)N3CCOCC3)n1)CCCC2 (centres undefined)	-21.3%
Cc1nc(C(=O)N2CC[C@@]3(C[C@@H](NS(C)(=O)=O)CCO3)C2)cs1	62.5%
Cc1cccc(CN2CC[C@@H]3[C@@H]2CCN3Cc2cccs2)n1	33.1%
CNC(=O)[C@H]1C[C@@H]2CCN(CCc3ccccc3)C[C@@H]2O1	18.3%
CCC(C)(C)c1cc(-c2c(C)nn(CCO)c2C)c(C#N)c(N)n1	-24.6%
O=C(CC(SC1CCCCC1)C(=O)O)c1ccc(Cl)cc1 (centres undefined)	6.83%
COCCn1ccnc1CN(Cc1ccccn1)Cc1sccc1C	71%
CN1CCN([C@@H]2CCN(Cc3ccc4cc(F)ccc4n3)C[C@H]2O)CC1	-13.5%
Cc1ccc(-c2cc(CNC(=O)N3CCCN(C)CC3)on2)cc1	35.9%
CC(=O)Nc1ccc(CNC(=O)CNCc2sc(C)nc2C)cc1	55.5%
c1cncc(CN2CCCn3nnc(CN4CCCC4)c3C2)c1	-19.8%
CC(C)c1noc(CCC(=O)Nc2cc(C(F)(F)F)c[nH]c2=O)n1	41.5%
CCS(=O)(=O)N1CCC2(CC1)CC(COC)N(c1ncccn1)C2 (centres undefined)	65.6%
COc1ccnc(NC(Cc2ccccc2)C(=O)N(C)C)n1 (centres undefined)	8.7%

SMILES	INHIBITION
CCCn1ncc(-c2ccnc(N[C@@H]3C[C@H]4CC[C@@H]3C4)n2)c1C	49.9%
COc1cccc(-c2noc3c2CN(c2ncnc4c2CCC4)CC3)c1	89.6%
Cc1nc(CN(C)c2nc3c(cnn3C(C)(C)C)c(=O)[nH]2)cs1	36.2%
O=C(NCc1ccc(-n2cncn2)nc1)c1ccc2c(c1)CCC2	-45.9%
CCCn1ncc(CN2CCCC(C(=O)c3ccc(Cl)cc3C)C2)c1C (centres undefined)	73%
COc1cc(C(=O)N2CCCS2(=O)=O)cc(Cl)c1OC	21.1%
CN(C)c1ccc(C(CNS(=O)(=O)c2cccs2)N2CCCC2)cc1 (centres undefined)	67.6%
Cc1nc(C(F)(F)F)nc(N2CCC(O)(C(=O)O)CC2)c1C	24.4%
COc1c(CNC(c2cccc(F)c2)c2nccn2C)c(C)nn1C (centres undefined)	-16.8%
Cc1ncccc1NC(=O)[C@@H]1CCO[C@@H]2CCN(c3ccccc3)C[C@@H]21	41.4%
Cc1ccc(C(=O)N2CC[C@H]3[C@@H]2CCC(=O)N3c2ccccc2)cn1	16.8%
Cc1cnn(C2CN(CC(O)COCc3ccc4c(c3)OCO4)C2)c1 (centres undefined)	32.3%
CCS(=O)(=O)c1ccc2c(c1)N1CCS(=O)(=O)N=C1O2	20.1%
CC(=O)N1CCOC(c2c(C(=O)O)sc3ccccc23)C1 (centres undefined)	-9.51%
O=C(Nc1ccncc1)N(CCO)Cc1ccsc1	-42.2%
Cc1ncnc2c1CCN(C(=O)c1ccncc1F)CC2	68.4%
O=C(NC1(c2nccs2)CCCC1)c1[nH]nc(C2CC2)c1Cl	56.6%
Cn1cc(CN2CCC3(CC2)CN(C(=O)c2cnccn2)CCO3)cn1	-13.2%
CSc1cc2c(cc1NC(=O)NCC(C)(C)C(N)=O)OCCO2	48.5%
Cc1cccc(Oc2ccccc2CNC(=O)C2CCNC(=O)C2)c1 (centres undefined)	-33.7%
CCc1nc(C)c(CN2CCN(c3ncnc4c(C)csc34)CC2)[nH]1	4.35%
COCC(=O)N1CCO[C@H]2[C@H](OC)CC[C@@H]21	50%

SMILES	INHIBITION
CNC1CCN(C2CCN(c3ccc(-c4ccco4)cc3)CC2)CC1	49%
Cc1ccc(OCC(O)CN2CCC(Cn3cc(C)cn3)CC2)cc1 (centres undefined)	33.3%
CCCn1cc(-c2ccnc(NC3CCc4ccccc4C3)n2)c(C)n1 (centres undefined)	89.6%
CC[C@@H]1N(Cc2ccc(C)s2)CCC[C@]12CCC(=O)N2C	-24.5%
CC(C)c1nnc2n1CCN(Cc1nc(-c3ccoc3)no1)C2	17.45%
Cn1cc(C[C@H]2[C@H](O)CCN2CC2CCOCC2)cn1	6.6%
Cc1nonc1CN1CC[C@@](O)(C2CCOCC2)[C@H](C)C1	47.7%
Cc1cc(C(=O)NCC(c2ccsc2)N(C)C)no1 (centres undefined)	24%
O=C(O)C1(Cc2cccc(-c3ccc(F)c(F)c3)c2)CCOCC1	58.6%
Cc1cc(F)c(S(=O)(=O)NCC(C)(C)N)cc1F	37.6%
Cc1ccccc1C(=O)NC[C@@H]1CCN(C(=O)c2cccn2C)C[C@H]1O	17.4%
Nc1ncc(-c2cccc(NC(=O)[C@@H]3CCCCN3)c2)cn1	14.5%
COc1c(CNCc2ccc(C(=O)NC3CC3)cc2)c(C)nn1C	13.5%
Cc1nnc2n1CCN(C(C(N)=O)c1ccc(F)cc1)C2 (centres undefined)	25.8%
CN1C[C@H]2CNC[C@@]2(C(=O)N2CCN(c3ncccc3C#N)CC2)C1	48.1%
Cc1cc(C(=O)N2CCc3nc4sc(C)cc4c(=O)n3CC2)on1	53.2%
Cc1nn(C)c2nc(NC3CCNCC3)sc12	10.7%
O=C(NCc1ccccn1)[C@]12COC[C@H]1CN(Cc1ccccc1F)C2	-13.2%
CCc1nnc(SC2CCCN(c3cnn(C)c3)C2=O)n1C (centres undefined)	-30.1%
CC(C)NC1CCN(CCc2ccc3c(c2)CCO3)CC1	35.1%
c1ccc(CO[C@H]2CC[C@H]3[C@H]2OCCN3Cc2nccs2)nc1	22.2%
CSc1nccc(N2CCC3(CCCN(CCc4ccccc4)C3)C2)n1 (centres undefined)	85.2%

SMILES	INHIBITION
Clc1ccc(COCC2CCN(Cc3ccccn3)CC2)cc1	62.3%
CSc1cc2c(cc1NC(=O)NCC1CCOC1)OCCO2 (centres undefined)	67.3%
COc1ccc(CN2CCCCCC2c2cccs2)c(O)c1 (centres undefined)	4.35%
O=C(CCN1CCCO1)N1CC[C@@H](CNC(=O)N2CCCC2)[C@H](O)C1	43.7%
CCN(CC(O)c1ccc(C)cc1)C(=O)NC(C)C (centres undefined)	17.8%
Cc1cc(CNC(=O)CN2CCCC(Cn3cncn3)C2)ccc1F (centres undefined)	25.6%
NC(=O)c1cc2c(nc1Oc1ccccc1CN1CCCCC1)CCC2	27.4%
CN(Cc1c(F)cccc1Cl)C(=O)Cn1cnc(C#N)n1	28.7%
CCOc1ccnc(N2CCCN(c3nc(CC)ns3)CC2)n1	-12.5%
c1ccc(N2CCC(c3ccncc3)CC2)cc1	65.2%
Cc1nc(N[C@H]2COC[C@@H]2N2CCCCC2)c2c(C)nn(C)c2n1	24.8%
COc1ccc(OCc2cc(C(=O)N3C[C@@H](C)O[C@@H](C)C3)n[nH]2)c(Cl)c1	44.2%
CC(C)CS(=O)(=O)CC(=O)NC(C)(C)c1cccc(F)c1	52.2%
CCc1n[nH]c(C2CN(C(=O)Cn3ccccc3=O)CCO2)n1 (centres undefined)	53%
Cc1nccc(N[C@H]2CN(C(=O)CN3CCCC3=O)C[C@@H]2C(C)C)n1	62.9%
CN(C)CCCn1cnc2cc(NC(=O)c3n[nH]c4c3CCC4)ccc21	10.1%
O=C(c1ccc(-c2cccc3c2CCNC3)o1)N1CCCC1	9.56%
Cc1nc(C(=O)N2CCCN(Cc3cnn(C)c3)CC2)ccc1C#N	15.1%
CCc1nc(C2CCCN(C(=O)c3ccccc3O)C2)no1 (centres undefined)	37.9%
O=C(c1c[nH]c(=O)[nH]c1=O)N1CCCC(c2nccn2CC2CCC2)C1 (centres undefined)	22%
CCOCCOc1ccccc1C(=O)N1CCCC(c2ncc[nH]2)C1 (centres undefined)	-7.35%
CN(CC1(O)CCN(c2ccccn2)C1)C(=O)Cc1ccsc1 (centres undefined)	46%

SMILES	INHIBITION
CN(Cc1cccs1)C(=O)CN1CCCCC1Cn1cncn1 (centres undefined)	59.3%
CCc1nc(C)sc1CN1CC[C@](C)(O)[C@H](C)C1	48.5%
O=C([C@H]1C[C@H]2OCC[C@H]2N(Cc2ccco2)C1)N1CCCO1	34.6%
Cn1ccnc1CN1CCN2C[C@H](Oc3cccc(F)c3)C[C@H]2C1	38.5%
CCn1nc(C)c2nc(C)nc(NCCCn3cccn3)c21	39.1%
CNC(=O)[C@H]1C[C@H]2CN(Cc3ccc(OC)cc3)C[C@@H]1O2	8.66%
CN(C)[C@@H]1CN(Cc2ccco2)C[C@@H]2CCCO[C@@H]21	-2.27%
Cc1ccccc1C(Nc1ncnc2c1CCNC2)c1ccccc1 (centres undefined)	36.8%
CCc1ncc(CN(C)C2CCN(C(C)C)CC2)cn1	-27.1%
O=S(=O)(Nc1ccc(Oc2ccc3c(c2)OCO3)cc1)N1CCCCC1	52.7%
CCn1cc(N)c(-c2nnc3n2CCCC3)n1	21.9%
CCC(C)CS(=O)(=O)NC(=O)C1CC1 (centres undefined)	2.39%
COc1ccc(CN2C[C@@H]3OCCN(CC4CCCO4)[C@@H]3C2)cc1 (some centres undefined)	27.9%
CCN1CC2(CC1=O)CN(C(C)=O)CCN(C(=O)NC(C)C)C2 (centres undefined)	-17.2%
Cc1ccccc1OCC1CCCN(c2cc(N)nc(N)n2)C1 (centres undefined)	73.8%
c1cncc(CNc2ccc3nc(C4CCNCC4)nn3c2)c1	29.4%
CN1C(=O)CO[C@H]2CCN(C(=O)Cc3ccc4c(c3)CCCC4)CC[C@@H]21	10.65%
COc1ccc(/C=C/CN2C[C@@H]3CC[C@H]2CN(S(=O)(=O)N(C)C)C3)cc1	38.6%
CC(C)(C)c1cc(NC(=O)CN2CCn3c(nnc3C3CC3)C2)on1	-3.8%
COc1ccc(C(=O)N2Cc3c(Cn4ccnc4)nn(C)c3C2)cc1	32.4%
COc1ccc(CN2C[C@@H]3COC[C@]3(CN(C)C)C2)cc1	20.5%
